Many of the other results were omitted from the sample, so hits are more common in it than they were.
HIV RNase H inh-1 – blocks HIV-1 RNase H cleavage of RNA/DNA duplex; P04585; RT-RNase H RNA/DNA duplex cleavage, fluorescence; inhibition, % at 10 µM; 1.9% of 65,000 active; AID 565; in the data active means inhibition above about 50%
HIV RNase H inh-2 – confirmation of HIV-1 reverse transcriptase RNase H inhibitors | shares compounds with HIV RNase H inh-1 | Recombinant RT RNase H, fluorescent RNA/DNA duplex cleavage | inhibition, % at 10 µM | 39% of 1,000 active | AID 651; in the data active means inhibition above about 48%
Numbers stand for hits.

For Fc1ccc(COc2ccc(/C=N/n3cnnc3)cc2)cc1 the results were HIV RNase H inh-1 inactive.
For O=C(CCN1C(=O)c2ccccc2C1=O)Nc1ccc(-c2nc3ccccc3o2)cc1 the results were HIV RNase H inh-1 88 and HIV RNase H inh-2 68.
`CC(C)OC(=O)CSc1nnc(-c2ccc(Cl)cc2Cl)o1` gave HIV RNase H inh-1 inactive.
For CCOC(=O)N1CCC(NC(=O)C(NS(=O)(=O)c2ccc3c(c2)CCN3C(C)=O)C(C)C)CC1 (stereo not given) the results were HIV RNase H inh-1 inactive.
`CCCc1cc(N2CCN(c3ccccn3)CC2)n2nc(C)c(-c3ccccc3)c2n1` gave HIV RNase H inh-1 inactive.
`Cc1ccc(C2C(C#N)=C(N)SC(N)=C2C#N)c(C)c1` gave HIV RNase H inh-1 83.1 and HIV RNase H inh-2 inactive.
Cc1cc(NS(=O)(=O)c2ccccc2)c(C)c(Cl)c1O was read as HIV RNase H inh-1 80 and HIV RNase H inh-2 inactive.
Screening Cc1ccc(NC2c3ncccc3C(=O)N2c2ccccc2C)cc1C (stereo not given) returned HIV RNase H inh-1 56.2 and HIV RNase H inh-2 inactive.
CCc1ccccc1N1CC(C(=O)O)CC1=O (stereo not given) was read as HIV RNase H inh-1 inactive.
Screening Cn1c(=O)[nH]c(=O)c2c1nc(N1CCN(Cc3ccccc3)CC1)n2CCCc1ccccc1 returned HIV RNase H inh-1 inactive.
Screening CC1(O)c2ccccc2C(=O)N1CCc1ccccc1F (stereo not given) returned HIV RNase H inh-1 89 and HIV RNase H inh-2 inactive.
For COc1cccc(C(=O)Nc2ccccc2N2CCOCC2)c1 the results were HIV RNase H inh-1 inactive.
Screening Cn1c2ccccc2c2cnn(CC(=O)O)c(=O)c21 returned HIV RNase H inh-1 inactive.
`Nc1c(C(=O)N2CCCCC2)sc(=S)n1-c1ccccc1` gave HIV RNase H inh-1 97 and HIV RNase H inh-2 77.
For CCCC(=O)Nc1cc(C)c2c(=O)oc3ccccc3c2n1 the results were HIV RNase H inh-1 inactive.
O=C(NCc1ccccc1)NC1(C(=O)N2CCN(c3ccccc3)CC2)CCCCC1 was read as HIV RNase H inh-1 inactive.
Screening CC(NC(=O)Cc1ccc(F)cc1)C(c1cccs1)N1CCN(C)CC1 (stereo not given) returned HIV RNase H inh-1 inactive.
C=CCn1c(COc2ccc(Cl)cc2)nnc1SCC(=O)N1CC(=O)Nc2ccccc21 was read as HIV RNase H inh-1 inactive.
Screening O=C(CSc1nnc(-c2cccs2)n1-c1ccccc1)NCc1ccc2c(c1)OCO2 returned HIV RNase H inh-1 inactive.
`CN1CCN(C(=O)c2ccccc2-c2ccccc2C(=O)O)CC1` gave HIV RNase H inh-1 inactive.
Screening CCOC(=O)C1CCCN(C(=O)Cn2sc3nc(C)cc(C)c3c2=O)C1 (stereo not given) returned HIV RNase H inh-1 85.0 and HIV RNase H inh-2 50.8.
Screening CCOCCCNC(=O)C1CCCCN1S(=O)(=O)c1ccc(F)cc1 (stereo not given) returned HIV RNase H inh-1 inactive.
COC(=O)C1=C(N)Oc2cc(C)n(CC3CCCO3)c(=O)c2C1c1ccc(Cl)cc1 (stereo not given) was read as HIV RNase H inh-1 inactive.
For Cc1ccc(-c2csc3ncnc(Sc4nnc(CN5CCCCCC5=O)o4)c23)cc1 the results were HIV RNase H inh-1 inactive.
For CCOc1cc(S(=O)(=O)NCCc2cccc(C)c2)c(OCC)cc1-n1cnnn1 the results were HIV RNase H inh-1 inactive.
COC(=O)c1ccccc1NC(=O)Cn1cnc2c(cnn2-c2ccccc2)c1=O was read as HIV RNase H inh-1 74 and HIV RNase H inh-2 inactive.
COc1ccc2cc3cc(C(=O)Nc4ccc5c(c4)OCO5)oc3nc2c1 was read as HIV RNase H inh-1 62.5 and HIV RNase H inh-2 inactive.
`CCN(CC)S(=O)(=O)c1cccc(C(=O)OCc2cc(=O)n3nc(C)sc3n2)c1` gave HIV RNase H inh-1 inactive.
CCc1ccccc1N1C[C@@]23C=C[C@@H](O2)C(C(=O)OCC(C)C)[C@H]3C1=O (stereo not given in full) was read as HIV RNase H inh-1 inactive.
`N#CCCSc1ccccc1NC(=O)c1ccc(S(=O)(=O)N2CCCC2)cc1` gave HIV RNase H inh-1 inactive.
For CC(C)(C)Sc1nc(O)cc(=O)[nH]1 the results were HIV RNase H inh-1 inactive.
CCc1nc2scc(-c3ccccc3)c2c(=O)n1N was read as HIV RNase H inh-1 inactive.
Screening Cc1ccsc1C1NC(=O)c2ccccc2N1 (stereo not given) returned HIV RNase H inh-1 inactive.
`CSc1ccccc1NC(=O)c1cccnc1` gave HIV RNase H inh-1 inactive.
Screening CCOc1cc(S(=O)(=O)NCc2ccco2)c(OCC)cc1-n1cnnn1 returned HIV RNase H inh-1 inactive.
`CC(=O)N1CCc2cc(S(=O)(=O)CCC(=O)Nc3c(C)n(C)n(-c4ccccc4)c3=O)ccc21` gave HIV RNase H inh-1 inactive.
`Cc1ccc(-c2c3c([nH]c(=S)c2C#N)CCCC3)o1` gave HIV RNase H inh-1 87 and HIV RNase H inh-2 inactive.
Screening CCN(CC)S(=O)(=O)c1cc(Br)ccc1OC returned HIV RNase H inh-1 inactive.
For CSc1cccc(NS(=O)(=O)c2ccc3c(c2)oc(=O)n3C)c1 the results were HIV RNase H inh-1 inactive.
`CCCn1c(=O)c(C(=O)NCc2ccncc2)c(O)c2ccccc21` gave HIV RNase H inh-1 inactive.
CCCC(=O)N1CCN(c2nc(CC(C)C)c3c(c2C#N)CCC3)CC1 was read as HIV RNase H inh-1 inactive.
Screening C=CCc1c(C)c(C#N)c2nc3ccccc3n2c1N1CCN(C)CC1 returned HIV RNase H inh-1 inactive.
COC(=O)/C(C#N)=C1/SC=C(C)N1c1ccccc1 was read as HIV RNase H inh-1 inactive.
`CCCS(=O)(=O)N1CCN(S(=O)(=O)c2ccc(F)cc2)CC1` gave HIV RNase H inh-1 inactive.
For CCOc1cc(C2c3c(oc4cc(C)c(Cl)cc4c3=O)C(=O)N2Cc2ccco2)ccc1O (stereo not given) the results were HIV RNase H inh-1 61 and HIV RNase H inh-2 58.
For O=S1(=O)C=C(Sc2nnc(-c3ccccc3)o2)c2ccccc21 the results were HIV RNase H inh-1 65 and HIV RNase H inh-2 inactive.
O=C(CCN1C(=O)c2ccccc2C1=O)Nc1ccc(-c2cn3ccsc3n2)cc1 was read as HIV RNase H inh-1 inactive.
`CC(=O)N1CCC(=O)N(C(C)C)c2ccccc21` gave HIV RNase H inh-1 inactive.
For O=C(Nc1ccc(N2CCCCC2)cc1)c1ccccc1 the results were HIV RNase H inh-1 inactive.
O=C(O)CCNc1ccc2c(c1)OCCO2 was read as HIV RNase H inh-1 inactive.
For COc1ccc(C2C(C#N)=C(N)N3C(=C2C#N)Sc2ccccc23)cc1 (stereo not given) the results were HIV RNase H inh-1 87 and HIV RNase H inh-2 60.
For Cc1cc2nc(-c3ccc(SCC(=O)N4CCOCC4)nc3)[nH]c2cc1C the results were HIV RNase H inh-1 inactive.
`CC1(C)Cc2c(sc3nc(SCC#N)n(C4CCCCC4)c(=O)c23)CO1` gave HIV RNase H inh-1 inactive.
Screening Cc1cccc(N(CC(=O)NC2CCCCC2)C(=O)CCC(=O)Nc2cc(C)ccn2)c1 returned HIV RNase H inh-1 inactive.
O=c1c2ccccc2cnn1-c1nc2ccccc2s1 was read as HIV RNase H inh-1 inactive.

Compound activity as filed in PubChem BioAssay.
